Measured values: PubChem BioAssay
Calls of active or inactive are those of the source.

What was measured:
[1] = anti-His antibody binders, primary screen, artefact control for SMM control protein annotation, biochemical, small-molecule microarray, 635 nm fluorescence (AID 1128); conditions: anti-His Alexa647 antibody binding, higher = more signal;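 further: score merges feature fluorescence with signal-to-noise for each printed compound spot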
[2] = test system: Human papillomavirus type 1a E7 protein (residues 1-88); experiment: HPV1a E7 small-molecule binders, primary screen, biochemical, small-molecule microarray, residues 1-88, 635 nm (AID 1129); conditions: small-molecule microarray binding, fluorescence 635 nm; higher = more signal
[3] = molecular target: Focal adhesion kinase 1 (Homo sapiens) (UniProt Q05397); experiment: small-molecule microarray binders of FAK, primary screen, biochemical, 635/667 nm fluorescence, BSA, DTT (AID 1130); conditions: PTK2 binding, 635 nm fluorescence, higher = more signal;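 further: composite of spot emission at 667 nm and signal to noise over triplicate slides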
Sequence of Focal adhesion kinase 1 (Homo sapiens) (Q05397 whole entry, looked up): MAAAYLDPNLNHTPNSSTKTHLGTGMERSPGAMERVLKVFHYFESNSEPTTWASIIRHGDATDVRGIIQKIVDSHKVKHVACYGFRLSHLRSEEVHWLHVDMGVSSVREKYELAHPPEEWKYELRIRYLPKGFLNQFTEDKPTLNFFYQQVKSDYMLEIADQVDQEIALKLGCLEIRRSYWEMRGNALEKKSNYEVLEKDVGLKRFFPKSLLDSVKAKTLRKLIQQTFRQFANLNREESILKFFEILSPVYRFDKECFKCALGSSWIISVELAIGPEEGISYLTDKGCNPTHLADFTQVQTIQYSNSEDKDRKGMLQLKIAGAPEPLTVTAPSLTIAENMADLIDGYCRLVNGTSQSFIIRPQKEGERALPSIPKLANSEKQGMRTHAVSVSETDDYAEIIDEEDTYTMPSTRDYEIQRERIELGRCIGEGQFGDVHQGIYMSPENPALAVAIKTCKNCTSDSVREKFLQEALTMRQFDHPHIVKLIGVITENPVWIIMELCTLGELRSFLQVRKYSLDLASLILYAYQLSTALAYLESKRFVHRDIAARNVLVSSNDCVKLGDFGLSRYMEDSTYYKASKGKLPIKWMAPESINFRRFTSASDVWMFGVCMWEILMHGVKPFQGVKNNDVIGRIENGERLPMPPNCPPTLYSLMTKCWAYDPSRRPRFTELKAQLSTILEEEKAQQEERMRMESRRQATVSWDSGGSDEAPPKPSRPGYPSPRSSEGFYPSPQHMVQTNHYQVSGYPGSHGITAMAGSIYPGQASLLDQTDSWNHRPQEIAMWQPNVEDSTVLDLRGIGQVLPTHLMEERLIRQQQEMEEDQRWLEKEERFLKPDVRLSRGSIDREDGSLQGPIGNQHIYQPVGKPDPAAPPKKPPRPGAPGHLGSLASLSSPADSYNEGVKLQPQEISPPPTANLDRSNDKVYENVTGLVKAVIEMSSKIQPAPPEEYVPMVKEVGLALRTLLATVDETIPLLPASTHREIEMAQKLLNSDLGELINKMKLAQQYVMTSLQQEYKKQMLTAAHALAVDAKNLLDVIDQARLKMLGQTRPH

[4] = test system: Fibrinogen (Alexa647-labelled); experiment: fibrinogen binders on compound microarrays, profiling panel, artefact control for SMM control-protein annotation, biochemical, small-molecule microarray, 635/667 nm fluorescence (AID 1131); conditions: fibrinogen-A647 binding fluorescence, higher = more signal;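 further: z-score merges 667 nm fluorescence with per-spot signal-to-noise over triplicate slides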
[5] = molecular target: Follistatin (Homo sapiens) (UniProt P19883); experiment: follistatin binders on small-molecule microarrays, primary screen, biochemical, small-molecule microarray, 635/667 nm fluorescence (AID 1132); conditions: FST binding, 635 nm fluorescence, higher = more signal
Sequence of Follistatin (Homo sapiens) (P19883 whole entry, looked up): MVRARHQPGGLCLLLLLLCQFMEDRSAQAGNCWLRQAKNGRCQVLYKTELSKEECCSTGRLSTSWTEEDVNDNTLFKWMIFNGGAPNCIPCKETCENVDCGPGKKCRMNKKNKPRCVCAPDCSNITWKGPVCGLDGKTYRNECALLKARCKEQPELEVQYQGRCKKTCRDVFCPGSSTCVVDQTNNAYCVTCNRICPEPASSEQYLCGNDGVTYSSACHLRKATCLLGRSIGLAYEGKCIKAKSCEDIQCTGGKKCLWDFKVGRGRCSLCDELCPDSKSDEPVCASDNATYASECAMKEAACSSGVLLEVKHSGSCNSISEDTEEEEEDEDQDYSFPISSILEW

[6] = molecular target: Fibroblast growth factor 2 (Homo sapiens) (UniProt P09038); experiment: FGF2 binders on small-molecule microarrays, primary screen, biochemical, small-molecule microarray, 635/667 nm fluorescence (AID 1133); conditions: small-molecule microarray binding, FGF2, fluorescence 635/667; higher = more signal
Sequence of Fibroblast growth factor 2 (Homo sapiens) (P09038 whole entry, looked up): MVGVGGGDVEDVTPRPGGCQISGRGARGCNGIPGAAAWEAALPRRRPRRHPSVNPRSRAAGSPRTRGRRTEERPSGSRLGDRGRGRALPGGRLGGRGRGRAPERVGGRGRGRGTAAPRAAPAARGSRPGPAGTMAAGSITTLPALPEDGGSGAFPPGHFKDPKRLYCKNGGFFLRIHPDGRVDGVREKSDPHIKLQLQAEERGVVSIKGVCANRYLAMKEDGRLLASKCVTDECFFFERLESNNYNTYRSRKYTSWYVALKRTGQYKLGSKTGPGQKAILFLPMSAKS

[7] = mitochondrial membrane potential change in A549 cells, profiling panel, cell-based, JC-1 fluorescence, basal, 24 h, 100 nL (AID 1138); conditions: higher = more signal;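 further: A549 lung adenocarcinoma cells under basal conditions with no added stimulus; test concentration not given here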
[8] = test system: Lefty1; experiment: Lefty1 binders on small-molecule microarrays, primary screen, biochemical, small-molecule microarray, 635/667 nm fluorescence (AID 1139); conditions: small-molecule microarray binding, fluorescence 635/667; higher = more signal
[9] = test system: wheat germ agglutinin (Triticum aestivum), Alexa647-labelled; experiment: wheat germ agglutinin binders on compound microarrays, profiling panel, artefact control for SMM control-protein annotation, biochemical, small-molecule microarray, 635/667 nm fluorescence (AID 1140); conditions: WGA-A647 binding, 635 nm fluorescence, higher = more signal;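 further: score merges 667 nm feature emission with signal to noise over triplicate slides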
[10] = molecular target: Luciferin 4-monooxygenase (Photinus pyralis) (UniProt P08659); experiment: firefly luciferase enzyme inhibitors, primary screen, biochemical, luminescence, purified enzyme, 2006 set (AID 1141); conditions: SteadyGlo luminescence, 30 min, higher = more signal, called active from +8 up or from −8 down;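 further: cell-free assay with purified firefly luciferase at 100 ng per well in PBS; test concentration not given here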
Sequence of Luciferin 4-monooxygenase (Photinus pyralis) (P08659 whole entry, looked up): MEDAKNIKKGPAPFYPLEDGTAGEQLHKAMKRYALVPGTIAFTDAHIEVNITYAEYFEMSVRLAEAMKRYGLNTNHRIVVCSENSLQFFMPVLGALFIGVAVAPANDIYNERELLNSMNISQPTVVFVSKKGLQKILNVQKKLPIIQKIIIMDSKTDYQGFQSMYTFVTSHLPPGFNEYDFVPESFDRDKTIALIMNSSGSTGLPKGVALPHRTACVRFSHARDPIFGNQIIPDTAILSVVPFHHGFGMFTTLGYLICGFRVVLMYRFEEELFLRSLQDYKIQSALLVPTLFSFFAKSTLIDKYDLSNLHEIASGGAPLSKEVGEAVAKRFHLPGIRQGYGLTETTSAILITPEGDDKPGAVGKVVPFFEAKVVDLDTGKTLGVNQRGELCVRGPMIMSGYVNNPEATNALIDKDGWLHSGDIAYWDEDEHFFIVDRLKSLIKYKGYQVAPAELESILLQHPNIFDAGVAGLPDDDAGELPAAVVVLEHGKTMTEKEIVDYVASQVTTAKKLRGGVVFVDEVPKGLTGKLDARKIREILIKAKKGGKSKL

| Structure (SMILES) | composite z-score [1] | composite z-score [2] | composite z-score [3] | composite z-score [4] | composite z-score [5] | composite z-score [6] | z-score [7] | composite z-score [8] | composite z-score [9] | z-score [10] |
| --- | --- | --- | --- | --- | --- | --- | --- | --- | --- | --- |
| COc1cc2c(cc1O)C(c1cccs1)N(Cc1ccc([N+](=O)[O-])o1)CC2 (stereo not given) | 0.737 | 0.182 | 0.215 | 0.979 | 0.257 | 0.478 | 2.32 | -0.795 | 0.839 | -2.26 (inactive) |
| CC(C)[Si](C#C[Si](C(C)C)(C(C)C)C(C)C)(O[C@H](C)c1cn(Cc2ccccc2)nn1)C(C)C | 0.386 | 1.01 | 0.677 | 0.872 | 0.509 | 0.427 | 0.0378 | 0.56 | 0.502 | -0.398 (inactive) |
| CC(C)[C@@H](C(=O)O)n1cc(C2(O)CCCCC2)nn1 | 0.948 | 1.1 | 0.167 | 0.598 | 0.486 | 0.2 | 0.0494 | 0.528 | 0.0063 | 0.983 (inactive) |
| COc1ccc([Si](C)(C)[C@H]2[C@H](CCn3cc([C@H](O)c4ccccc4)nn3)O[C@@]3(C(=O)N(C)c4ccccc43)[C@@H]2C)cc1 | -0.0799 | 0.0391 | 0.254 | -1.37 | 0.862 | 0.322 | 1.65 | 1.23 | -0.0898 | -0.0548 (inactive) |
| COCCOC(=O)N1C(=O)[C@@]2(c3cc(C#Cc4ccc(OC)cc4)ccc31)[C@H](c1ccc(O)cc1)N1[C@H](c3ccccc3)[C@H](c3ccccc3)OC(=O)[C@H]1[C@@H]2C(=O)Nc1nc2ccccc2s1 | 0.513 | 1.19 | -0.0177 | 0.939 | 1.26 | 0.499 | -2.06 | 0.617 | 0.649 | -0.894 (inactive) |
| C=CCC(OC(C)=O)[C@@H]1[C@@H](N(Cc2ccc(-c3ccccc3)cc2)C(=O)Cc2ccc(F)cc2)c2cc(OCCCO)ccc2N1C(=O)c1ccc2ccccc2c1 (stereo not given in full) | -0.264 | -0.0066 | 0.16 | -0.163 | 0.296 | 0.288 | 1.73 | 0.125 | -0.117 | -0.87 (inactive) |
| CC#CC(=O)Oc1ccc(Br)cc1C=CC(=O)OCC | -0.179 | 1.06 | 0.167 | -0.382 | 0.233 | -0.0698 | -0.817 | 0.0606 | 0.665 | -0.39 (inactive) |
| [N-]=[N+]=Nc1ccccc1C[C@@]1(C(=O)N2CCCCC2)N=C(c2ccc(OCCCO)cc2)O[C@@H]1c1ccccc1 | 1.63 | 1.2 | 0.98 | 0.95 | 0.72 | 0.11 | 1.13 | -0.322 | 1.31 | -2.98 (inactive) |
| COc1ccc([Si](C)(C)[C@@H]2[C@@H](CCO)O[C@]3(C(=O)N(Cc4cccc(N5CCOC5=O)c4)c4ccccc43)[C@H]2C)cc1 | 0.0657 | 0.981 | -0.0325 | 0.9 | 1 | 0.568 | -0.393 | 0.26 | 1.08 | -0.335 (inactive) |
| CC(C)(C)OC(=O)CC[C@@]1(C(=O)N2CCCCC2)N=C(c2ccc(OCCCO)cc2)O[C@@H]1c1ccccc1 | 1.87 | 1.25 | 0.744 | 1.02 | 1.09 | 1.04 | 1.09 | 0.501 | 1.27 | -1.73 (inactive) |
| COc1ccc([C@H]2OC[C@@H]3CCC(=O)N32)cc1 | 0.822 | 1.02 | 0.0902 | 0.362 | 0.886 | 0.031 | 0.779 | 1.36 | 0.329 | -0.699 (inactive) |
| [N-]=[N+]=Nc1ccccc1[C@H]1OC(c2ccc(OCCCO)cc2)=N[C@@]1(CCS(=O)(=O)c1ccccc1)C(=O)NCc1ccccc1 | 1.18 | 1.24 | 0.341 | 1.04 | 1.34 | 0.694 | 0.727 | 0.152 | 0.697 | -7.61 (inactive) |
| CCC(CC)C(O)C1C=CC2C(=O)N(c3ccccc3)C(=O)C2N1Nc1ccccc1 (stereo not given) | 1.51 | 1.25 | 0.633 | 1 | 1.06 | 0.514 | -0.117 | 0.858 | 1.03 | -1.9 (inactive) |
| C=CC[C@]1(C(N)=O)COC(c2ccc(OCCCO)cc2)=N1 | 1.07 | 0.017 | 0.2 | 0.561 | 0.786 | 1.31 | 0.359 | 0.863 | 0.493 | 0.322 (inactive) |
| O=C(CS)NCCCCCNC(=O)[C@@H]1C[C@@H]2C(=O)NCC(=O)N2[C@@H]1c1ccc(O)cc1 | 1.79 | 0.443 | 0.393 | -0.135 | 1.18 | 1.24 | -0.977 | 0.269 | -0.855 | -1.24 (inactive) |
| CCCCCCCCCCC(O)C1C=CC2C(=O)NC(=O)C2N1Nc1ccc(Cl)cc1Cl (stereo not given) | 0.997 | 0.186 | 0.459 | 0.331 | -0.184 | -0.942 | -0.863 | -1.14 | 0.117 | -0.836 (inactive) |
| O=C1O[C@H](c2ccccc2)[C@H](c2ccccc2)N2[C@H]1[C@@H](C(=O)N1CCN(c3ncccn3)CC1)[C@]1(C(=O)Nc3ccc(C#CC4=CCCCC4)cc31)[C@H]2c1ccccc1OCCO | 1.5 | 1.18 | 0.543 | 0.916 | 1.34 | 1.3 | -1.01 | 1.16 | 1.07 | -0.662 (inactive) |
| C=CCC(OC(C)=O)[C@@H]1[C@@H](N(Cc2ccc(-c3cccc(C(F)(F)F)c3)o2)C(=O)c2cccc3ccccc23)c2cc(OCCCO)ccc2N1C(=O)Cc1ccc2ccccc2c1 (stereo not given in full) | 0.383 | -0.688 | 0.172 | 0.702 | 0.37 | -0.129 | -0.65 | -0.0051 | 0.178 | 0.335 (inactive) |
| COc1ccc([Si](C)(C)[C@@H]2[C@@H](CC(=O)N3CCC[C@H]3CO)O[C@]3(C(=O)N(Cc4cccc(I)c4)c4ccccc43)[C@H]2C)cc1 | 2.04 | 0.781 | -0.204 | 0.591 | 1.39 | 1.76 | -0.77 | 1.64 | 0.481 | -0.368 (inactive) |
| COCC(=C=CC[C@H](O)c1cccc(OCCO)c1)C[C@H](O)c1cc(Cl)cc(Cl)c1O | 1.69 | 1.11 | 0.0607 | 0.0479 | 1.37 | 1.87 | 0.324 | 1.37 | 0.107 | -0.709 (inactive) |
| COC(=O)c1c(CC[C@@H](CO)NC(=O)N[C@@H](Cc2ccccc2)Cn2cc(-c3ccccn3)nn2)oc(C(=O)N2CCOCC2)c1C(=O)OC | -0.241 | -0.341 | 0.384 | -0.405 | 0.57 | -0.129 | -0.187 | 0.795 | 0 | 1.1 (inactive) |
| CO[C@H]1O[C@H](CO)[C@@H](OC(=O)Nc2cccc(F)c2)[C@H](OC(=O)Nc2ccccc2)[C@H]1OC(=O)Nc1ccccc1 | 2.02 | 1.29 | 0.656 | 0.993 | 1.35 | 1.12 | -1.18 | 1.3 | 0.662 | 0.124 (inactive) |
| O=C1C2C=CC(C(O)c3ccc(-c4ccccc4)s3)N(Nc3ccccc3)C2C(=O)N1c1ccccc1 (stereo not given) | 2.17 | 1.25 | 0.473 | 0.974 | 0.899 | -0.413 | 0.267 | -0.28 | 0.807 | 0.192 (inactive) |
| CO[C@H]1O[C@H](CO)[C@@H](OC(=O)Nc2ccc(Oc3ccccc3)cc2)[C@H](OC(=O)Nc2ccc3c(c2)OCO3)[C@@H]1OC(=O)Nc1ccc2c(c1)OCO2 | 1.83 | 1.24 | 0.653 | 0.85 | 1.28 | 1.2 | -0.216 | 0.423 | 0.779 | -5.16 (inactive) |
| O=C1O[C@@H](c2ccccc2)[C@@H](c2ccccc2)N2[C@@H](c3ccc(OCCO)cc3)[C@]3(C(=O)Nc4ccc(C#CCCO)cc43)[C@@H](C(=O)NC[C@H](O)c3ccccc3)[C@H]12 | 0.797 | 1.17 | 0.947 | 0.668 | 1.34 | 1.01 | 0.225 | 0.958 | 0.356 | -1.15 (inactive) |
| O=C1O[C@@H](c2ccccc2)[C@@H](c2ccccc2)N2[C@@H](c3ccccc3OCCO)[C@]3(C(=O)Nc4ccccc43)[C@@H](C(=O)O)[C@H]12 | 0.969 | 0.718 | 0.66 | 0.882 | -0.0086 | -0.166 | -0.184 | -0.474 | 0.56 | -1.55 (inactive) |
| COC(=O)[C@@]1(Cc2ccc(F)cc2)[C@H]2c3cc(C(=O)N(C)C)n(Cc4ccc(C)o4)c3C[C@H]2CN1C(=O)c1ccccc1 | 1.17 | 0.761 | -0.42 | -1.92 | -1.96 | -1.4 | 0.546 | -1.2 | 0.319 | 0.483 (inactive) |
